Our source for the sensor-assay potency score (higher = more potent) values is the OligoGym collection.
Note: reference of the scale not given here.

One assay addresses GPBAR1. Nature of the assay: pooled miR-30 sensor sort-seq; sequence = guide strand. The settings on record: shRNA.
In the case of TGCTTTGGCTGCTTGGGTGGTA, the sensor-assay potency score (higher = more potent) was -0.379.

Regarding TTGGGTGGTAGGCAATGCTGGG, the sensor-assay potency score (higher = more potent) is -0.797. On the same count and under the same terms, the result for TTCCACAGCCCTGGCAATGTGG reads -1.2; that for AGGAGGGACAACAGTGTCCCAG, -1.92. In turn, ATGTGGGCAATGCCAGACCCGT gave a sensor-assay potency score (higher = more potent) of -2.11.

The sequence TAGCGCTGATCGCCCAGCCCCA showed a sensor-assay potency score (higher = more potent) of -1.62.

As for TGGTAGGCAATGCTGGGGCCGG, the sensor-assay potency score (higher = more potent) was -1.84. As for TGCACTGGCACTTCCTAGGGAG, the sensor-assay potency score (higher = more potent) is -0.377.

On to TGGGTGGTAGGCAATGCTGGGG, for which the sensor-assay potency score (higher = more potent) is -1.2. Still for that read-out and setting: the result for TGTGTAGCGCTGATCGCCCAGC reads -1.16. On the same count and under the same terms, the result for ACTGCTTTGGCTGCTTGGGTGG reads -1.37.

Consider CTGTGTAGCGCTGATCGCCCAG, for which the sensor-assay potency score (higher = more potent) is -1.64.

For a further assay, the target named is GPIHBP1. Described as above. The settings on record: shRNA.
For ATGTGAGCAGTTCTGCGTCAGG, the sensor-assay potency score (higher = more potent) is -1.72. On the same count and under the same terms, the result for TTGCACAGGCTGGACTGGCAGC reads -1.25; that for TCATCTTCCTCGTCGTAGTCAT, -0.418. Same read-out and setting: the result for TTCAACCTCATCCTCATCTTCC reads -0.334. In turn, ATGAGGGTTGTGCAGGTCTGGC registered a sensor-assay potency score (higher = more potent) of -1.69. For the sequence TCGTCGTAGTCATCTGGCCCGT, the sensor-assay potency score (higher = more potent) is -1.29.

ATCCTCATCTTCCTCGTCGTAG had a sensor-assay potency score (higher = more potent) of -0.474. Same read-out and setting: then TTCTGCGTCAGGTTGCAGCGCT, with -0.795. Still for that read-out and setting: then TTGTGCAGGTCTGGCCATGTGA, with -0.97; and TGTTGGTCTCCTCCTCTTCAAC, with -1.59. Same read-out and setting: the result for TTCCTCGTCGTAGTCATCTGGC reads -0.201.
